In PubChem BioAssay:

target: NADPH oxidase 4 (Homo sapiens) (UniProt Q9NPH5); assay: NOX4-dependent H2O2 signal modulators, primary screen, NOX inhibitor project, cell-based, HEK293-NOX4, tetracycline-induced, Amplex Red fluorescence (AID 1160); details: 45 min, higher = more signal, called active from +8 up or from −8 down
Sequence (Q9NPH5 whole entry, looked up): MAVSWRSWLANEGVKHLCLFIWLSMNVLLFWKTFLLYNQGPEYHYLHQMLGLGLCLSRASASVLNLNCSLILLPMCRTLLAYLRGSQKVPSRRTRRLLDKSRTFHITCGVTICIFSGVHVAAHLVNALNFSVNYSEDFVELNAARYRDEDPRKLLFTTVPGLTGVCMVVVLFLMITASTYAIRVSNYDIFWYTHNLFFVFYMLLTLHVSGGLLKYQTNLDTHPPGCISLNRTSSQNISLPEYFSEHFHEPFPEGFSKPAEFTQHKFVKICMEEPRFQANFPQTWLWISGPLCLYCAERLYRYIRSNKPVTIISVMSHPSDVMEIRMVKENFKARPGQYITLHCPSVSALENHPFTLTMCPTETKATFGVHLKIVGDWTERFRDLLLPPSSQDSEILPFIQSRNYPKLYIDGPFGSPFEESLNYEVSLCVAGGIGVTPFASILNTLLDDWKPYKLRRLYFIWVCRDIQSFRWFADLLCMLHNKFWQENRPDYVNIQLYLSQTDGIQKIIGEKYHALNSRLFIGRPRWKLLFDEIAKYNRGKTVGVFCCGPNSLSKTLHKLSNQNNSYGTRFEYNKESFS

z-score, inactive:
CCOC(=O)C[C@H]1[C@H](OC(=O)Cc2ccc3c(c2)OCO3)[C@@H](NC(=O)c2ccc3ccccc3n2)c2cc(OCCCO)ccc2N1C(=O)c1ccccc1 0.521, COc1ccc([Si](C)(C)[C@@H]2[C@@H](CC(=O)N(CCO)Cc3ccccc3)O[C@]3(C(=O)N(Cc4cccc(N5CCCCC5=O)c4)c4ccccc43)[C@H]2C)cc1 1.28, C=C[C@@H](OC)[C@H](OC(=O)Nc1ccc(OC)cc1)c1ccc(O)c(F)c1 0.787, CCCCCC1=C2CNC(C)(C(=O)OC)C=C2C(C)C1=O (configuration not stated) -2.6, O=C1NC(=O)C2C1C=CC(C(O)c1ccco1)N2Nc1ccc(Cl)cc1Cl (configuration not stated) -5.58, CCC#CCN(Cc1ccccc1Br)[C@H](/C=C/C1CC1)[C@@H](O)Cc1ccccc1 1.07, COc1ccc([Si](C)(C)[C@@H]2[C@@H](CC(=O)N3Cc4ccccc4C[C@H]3CO)O[C@]3(C(=O)N(Cc4ccc(N5C(=O)c6cccc7cccc5c67)cc4)c4ccccc43)[C@H]2C)cc1 0.929, [N-]=[N+]=Nc1ccccc1C[C@@]1(C(=O)NCCN2CCOCC2)N=C(c2ccc(OCCCO)cc2)O[C@@H]1c1ccccc1N=[N+]=[N-] -0.157, CC1=C2[C@@H](CCc3ccccc3)OB(O)C[C@@H]2[C@@H]2C(=O)N(Cc3ccccc3)C(=O)[C@@H]2C1 0.167, CC1CC/C=C\[C@H]2OC34C=CCN(Cc5ccccc5)C(=O)[C@H]3N(C(CO)C(C)C)C(=O)[C@@H]4C2C(=O)O1 (some centres not stated) 0.983, COc1cccc(C)c1NC(=O)O[C@H]1[C@H](OC(=O)Nc2ccc3c(c2)OCO3)[C@@H](OC(=O)Nc2ccc3c(c2)OCO3)[C@@H](OC)O[C@@H]1CO -0.747, Cc1ccccc1C(O)C1C=CC2C(=O)NC(=O)C2N1Nc1ccccn1 (configuration not stated) -2.62, CCCCC(=C=CC[C@H](O)c1ccc(OCCO)cc1)CCO -0.798, CC(c1ccccc1)C(O)C1C=CC2C(=O)N(C)C(=O)C2N1Nc1ccccc1 (configuration not stated) -3.77, C=CCC(OC(C)=O)[C@@H]1[C@@H](N(Cc2ccc(-c3cccc(C(F)(F)F)c3)o2)C(=O)Cc2ccc(OC)cc2)c2cc(OCCCO)ccc2N1C(=O)c1ccc(-c2ccccc2)cc1 (some centres not stated) -1.15, Cc1ccc(S[C@]2(C(=O)NC(C)C)CC(=O)N(Cc3cc(C(F)(F)F)cc(C(F)(F)F)c3)[C@@H]2c2ccc(CO)cc2)cc1 -0.242, CCOC(=O)C[C@H]1[C@H](OC(=O)c2cc3ccccc3oc2=O)[C@@H](NC(=O)CC(C)C)c2cc(OCCCO)ccc2N1C(=O)c1ccc2ccccc2n1 1.23, COc1ccc(CCNC(=O)[C@@]2(c3ccc([N+](=O)[O-])cc3)CC(=O)N(C3CCCCC3)[C@@H]2c2ccc(CO)cc2)cc1 0.479, C[C@@H]1NC(=O)[C@@H](Cc2ccccc2)NC(=O)[C@@]23C(=O)N[C@@H](Cc4ccccc4)C2[C@H](C)[C@@]2(C)O[C@H]2C3/C=C/C/C=C\CNC1=O (some centres not stated) -0.614, CCC1=C2CN(Cc3ccccc3)[C@@H](C(=O)Cc3ccccc3)C2C=CCC1 (some centres not stated) -1.42, N#Cc1ccc(NN2C(C(O)c3ccc(Br)cc3)C=CC3C(=O)N(c4ccccc4)C(=O)C32)cc1 (configuration not stated) -4.29, OCCCC1=CC(c2ccc(CN3CCCC3)cc2)N(Cc2cc3c(cc2Br)OCO3)CC1 (configuration not stated) -1.21, O=C(O)[C@@H]1C[C@@H]2C(=O)N3CCC[C@H]3C(=O)N2[C@@H]1c1ccc(O)cc1 -4.92, CC(C)[Si]1(C(C)C)OCc2cc(-c3ccc(-c4ccc(Cl)c(Cl)c4)o3)nc(-c3ccccc3)c21 -1.35, COc1ccc([Si](C)(C)[C@@H]2[C@@H](CCO)O[C@]3(C(=O)N(Cc4ccccc4)c4ccc(N5C(=O)c6cccc7cccc5c67)cc43)[C@H]2C)cc1 0.1, C=C[C@H](C)[C@H](OC(=O)Nc1ccc(SC)cc1)c1ccc(OCCO)cc1 -0.356, CCOC(=O)C[C@H]1[C@H](OC(=O)c2cc3ccccc3oc2=O)[C@@H](NC(=O)c2ccc3ccccc3n2)c2cc(OCCCO)ccc2N1C(=O)Cc1ccc(OC)cc1 1
